Laboratory results: PubChem BioAssay AID1489 (National Center for Advancing Translational Sciences (NCATS), 2009)
Records with an inconclusive call do not appear. Activity calls are given as the source filed them. The call rests on the fitted dose curve; in most records, active means well fitted antagonist curve with a large enough effect in the main read-out, with a control signal flat; inconclusive means small, poorly fitted or top-dose-only effect; inactive means no such curve, though single readings can be large or run the other way.

biological target: Neuropeptide S receptor (Homo sapiens) (UniProt Q6W5P4); assay: Confirmation Concentration-Response Assay for Antagonists of the Neuropeptide S Receptor: Calcium Signal Transduction; details: CHO-NPSR cells, NPS-induced calcium flux, FDSS; series mostly up to 19.3 µM
Sequence (Q6W5P4 whole entry, looked up): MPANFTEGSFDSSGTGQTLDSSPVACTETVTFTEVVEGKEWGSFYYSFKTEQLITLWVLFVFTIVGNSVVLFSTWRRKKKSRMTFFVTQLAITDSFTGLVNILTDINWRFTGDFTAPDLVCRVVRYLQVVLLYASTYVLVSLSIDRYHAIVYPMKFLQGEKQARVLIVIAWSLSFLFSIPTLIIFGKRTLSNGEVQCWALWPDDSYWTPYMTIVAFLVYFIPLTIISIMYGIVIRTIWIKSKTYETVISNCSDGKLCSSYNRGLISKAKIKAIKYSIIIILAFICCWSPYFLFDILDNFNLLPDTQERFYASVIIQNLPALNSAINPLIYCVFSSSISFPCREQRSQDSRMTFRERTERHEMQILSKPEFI
Excerpt: NIH Chemical Genomics Center [NCGC] NIH Molecular Libraries Probe Production centers Network [MLPCN] MLPCN Grant: X01-DA026210-01 Assay Submitter (PI): Heilig, Markus Alexander NCGC Assay Overview: Neuropeptide S receptor (NPSR), previously known as GPR154, is a recently de-orphanized G protein coupled receptor. Its endogenous ligand is the 20 amino acids peptide Neuropeptide S (NPS). […] NPS and its receptor are found in various tissues. Specifically they are highly expressed in brain areas that have been implicated in modulation of arousal, stress and anxiety. Central administration of NPS in mice produces an unusual profile of activity by inducing wakefulness and arousal, while at the same time suppressing anxiety. Therefore, NPSR may represent a novel drug target for the treatment of sleep and anxiety disorders. To identify NPSR antagonists, we developed a cell-based assay with transfected NPS receptor. NPS can stimulate the production of cAMP as well as release intracellular calcium in Chinese hamster ovary cells stably expressing NPS receptor. This change in intracellular calcium can be detected using a calcium indicator dye on a calcium imaging plate reader system (FDSS).
NCGC Assay Protocol Summary: A Chinese hamster ovary (CHO) cell line stably expressing the NPS receptor (CHO-NPSR) was obtained from Dr. Heilig lab at NIAAA and maintained in F-12 Kaighn's media (Invitrogen, Carlsbad, CA, 21127) supplemented with 10 % FBS, 100 units/ml penicillin, 100 ug/ml streptomycin and 250 ug/ml geneticin at 37C, 5% CO2 in a humidified atmosphere. Before the assay, aliquots of cells were frozen and stored at -135C. The assay was performed on a FDSS-7000 kinetic plate reader in 1536-well format. For both agonist (1-220s) and antagonist (221-400s) phases, the maximums of kinetic fluorescence responses were converted separately into text files using the instrument's software data export utility. Data for agonist response were normalized to the controls for basal activity (DMSO only) and 100% activation (NPS). […] AC50 values were determined from concentration-response data modeled with the standard Hill equation. NPS 1536-well FDSS assay protocol: (1) Frozen CHO-NPSR cells were thaw, washed once with fresh media and resuspended in F-12 Kaighn's media supplemented with 10 % FBS, 100 units/ml penicillin and 100 ug/ml streptomycin. Cells were plated at 3 ul/well (1200 cells) to black, clear-bottom, tissue-culture treated 1536-well plates, and then cultured at 37C, 5 % CO2 for 16 to 30 hours. (2) Add 3 ul of calcium dye (from High Performance PBX Calcium Assay Kit, BD Biosciences). The calcium dye was prepared according to the manufactory's instruction. (3) Incubation at 37C, 5 % CO2 for 60 to 120 min. (4) Load plates to FDSS-7000. The following steps were performed on FDSS-7000. (5) Record fluorescent background (Ex 480 nm, Em 520-560 nm) for 10 s. (6) Add 23 nl/well of compound in DMSO solution. The final titration for each compound was between 0.6 nM and 46 uM. Record agonist response for 210 s. (7) Add 2 ul of stimulation reagent (1X HBSS buffer, 0.1% BSA, 60 nM NPS). Record antagonist response for 140 s. Keywords: MLSMR, MLPCN, NIH Roadmap, qHTS, NCGC, NPS, Neuropeptide S Antagonists

Row | Compound | Potency
1 | C=C(C=O)C[C@@H]1C[C@H](O)C2OC3C[C@]4(C)OC5/C=C\CC6OC7C(CC=CCC6OC5CCCC4OC3CC2O1)OC1CC2OC3CC(=O)OC3C[C@@H](C)C[C@@]2(C)OC1C[C@@H]7C (stereo not given in full) | 0.501 µM (active)
2 | CNc1ccc2oc(C[C@H]3O[C@@]4(CC[C@H]3C)O[C@H]([C@H](C)C(=O)c3ccc[nH]3)[C@H](C)C[C@H]4C)nc2c1C(=O)O | 0.0158 µM (active)
3 | Cc1cc(C=C2C(=O)NC(=S)NC2=O)c(C)n1-c1ccc2c(c1)OCO2 | 12.6 µM (active)
4 | C[C@H]1CCCC(=O)CCCCCc2cc(O)cc(O)c2C(=O)O1 | inactive
5 | CCOC(=O)c1c(-n2c(C)cc(C=C3C(=O)NC(=S)NC3=O)c2C)sc2c1CCCC2 | 2 µM (active)
6 | Cc1cccc(N2C(=O)NC(=O)/C(=C\c3cnn(-c4ccccc4)c3)C2=O)c1 | 10 µM (active)
7 | Cc1c(P(=S)(c2ccccc2)c2ccccc2)[n+]2ccccc2n1C | 0.2 µM (active)
8 | C=C1C(=O)O[C@@H]2C[C@@H](C)[C@@H]3C=CC(=O)[C@@]3(C)[C@@H](OC(=O)CC(=O)O[C@H]3[C@@H]4C(=C)C(=O)O[C@@H]4C[C@@H](C)[C@@H]4C=CC(=O)[C@]43C)[C@H]12 | 0.0891 µM (active)
9 | C=CCN1C(=O)/C(=C/c2cccs2)C(=O)NC1=S | 11.2 µM (active)
10 | CC(=O)Nc1cc([As](=O)(O)O)ccc1O | inactive
